Test in all cases: NCI-60 one-dose screen, 48 h (100 = growth as untreated, 0 = no growth, -100 = all killed)
Holding throughout (conditions): 10 µM unless noted

Assay [1] has as its system HCT-15 colon.
Assay [2] deals with HT29 colon.
Assay [3] deals with SNB-75 CNS.
The test system of assay [4] is SNB-19 CNS.
Assay [5] deals with U251 CNS.
In assay [6] the test system is PC-3 prostate.
For assay [7], the system named is SK-MEL-5 melanoma.
Assay [8] has as its system UACC-62 melanoma.
For assay [9], the system named is LOX IMVI melanoma.
Assay [10] relates to SK-MEL-28 melanoma.
Assay [11] relates to SK-MEL-2 melanoma.
The subject of assay [12] is EKVX NSCLC.
Assay [13] deals with SN12C renal.
Assay [14] relates to UO-31 renal.
For assay [15], the system named is TK-10 renal.
Assay [16] deals with ACHN renal.
The subject of assay [17] is A498 renal.
The subject of assay [18] is CCRF-CEM leukemia.
Assay [19] has as its system MOLT-4 leukemia.
For assay [20], the system named is SR leukemia.

Compounds without any hit were thinned out: in the full panel of roughly 83,000, 20% have a hit.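 How to read the values: 0–100, growth inhibition (40 = 60% inhibited); 0, no net growth; -100 to 0, cell death (-40 = 40% of starting cells died; -100 = all dead).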 Unmarked numbers belong to inactive results. The source made the active and inactive calls. How the source made its calls: active means growth percent below 10; inactive means the rest.

For `CC1CCCN(CCCCCOc2ccc3oc4ccc(Cl)cc4c(=O)c3c2)C1` (configuration not stated), the growth in assay [1] is 2.05% (active); in assay [2] it was 4.5% (active); in assay [3], 82.5%; in assay [4], 86.4%; in [5], 68.2%; in assay [6] it was 79.8%. In addition, the growth in assay [7] is -14.3% (active); in assay [8], -43.1% (active); in assay [9] it was 10.9%; in assay [10] it was 79.9%; in assay [11], 96.7%; in assay [12], 78.3%. Besides, the growth was 74.6% in assay [13]; 70.7% in assay [14]; 92% in assay [15]; 89.4% in [16]; 76.3% in [17]; 72.8% in assay [18]. The growth in [19] is 48.5%; in assay [20] it was 21%.
For `O=C(CN1N=C(c2ccc(F)cc2)CCC1=O)Nc1nc2ccccc2s1`, the growth in [1] is 86%; in assay [2], 1.85% (active); in assay [3], -49.1% (active); in assay [4], 94.4%; in assay [5], 16%; in assay [6], 5.7% (active). The growth is 89.3% in [7]; 79.6% in assay [8]; -89.5% (active) in assay [9]; 100% in assay [10]; 92.7% in assay [11]; 24% in assay [12]. The growth in assay [13] is 40.2%; in [14], -84% (active); in [15] it was 95.3%; in assay [16], -23.6% (active); in assay [17], 97.8%; in assay [19] it was 33.4%. Further, in assay [20], the growth is -52.2% (active).
With `C=C(C)[C@@H]1CC[C@]2(C(=O)O)CC[C@]3(C)[C@H](CC[C@@H]4[C@@]5(C)C[C@@H](CC#Cc6ccccc6C)C(=O)C(C)(C)[C@@H]5CC[C@]43C)[C@@H]12`, the growth in assay [1] is 20.9%; in [2] it was 22.3%; in [3] it was 58.1%; in assay [4] it was 40%; in assay [5], 25.4%; in assay [6], 31.4%. Besides, the growth is 28.2% in [7]; 41.4% in assay [8]; 43.6% in [9]; 42.9% in assay [10]; 41.1% in [11]; 28.1% in [12]. Besides, the growth is 37.8% in assay [13]; 29.4% in [14]; 27.3% in assay [15]; 29.4% in assay [16]; 10.7% in assay [17]; 31.1% in assay [18]. Besides, the growth in [19] is 13.3%; in [20], 23%.
On to `COc1ccc(/C=C/C(=O)Nc2ncnc3nc[nH]c23)cc1`, for which the growth in assay [1] is 92.2%; in assay [2] it was 96.5%; in assay [3], 82%; in assay [4] it was 99.7%; in [5], 99.4%; in assay [6] it was 98.1%. For the same compound, the growth was 94.8% in assay [7]; 81.8% in [8]; 101% in [9]; 99.4% in assay [10]; 96.2% in [11]; 100% in assay [12]. Also, the growth in assay [13] was 96.2%; in assay [14], 87.8%; in assay [15], 103%; in assay [16] it was 111%; in assay [17], 108%; in assay [18], 79.2%. For the same compound, the growth was 68.9% in assay [19] and 73.4% in assay [20].
On to `O=C1[C@@H](OS(=O)(=O)CC(F)(F)F)[C@H](c2ccc(F)cn2)N1c1cc2c3ccccc3ccc2c2ccccc12`, for which the growth in assay [1] was 61.9%; in assay [2], 64.1%; in [3], 83.4%; in [4], 77.9%; in assay [5] it was 69.2%; in assay [6], 62.8%. The growth is 67.2% in [7]; 58.3% in assay [8]; 70.3% in assay [9]; 79.7% in assay [10]; 89.9% in assay [11]; 87.6% in assay [12]. For the same compound, the growth is 80.7% in assay [13]; 62.1% in [14]; 88.4% in assay [15]; 76.3% in assay [16]; 83.6% in assay [17]; 9.13% (active) in [18]. For the same compound, the growth in [19] was 0.0781% (active); in assay [20] it was 4.47% (active).
Consider `C=C1C(=O)O[C@H]2[C@H]1CC/C(COC(=O)CCCCCCCC(=O)OC/C1=C/CC[C@@]3(C)O[C@H]3[C@H]3OC(=O)C(=C)[C@@H]3CC1)=C\CC[C@@]1(C)O[C@@H]21`, for which the growth was -4.93% (active) in [1]; -8.08% (active) in assay [2]; 68% in assay [3]; 55% in assay [4]; 32.3% in assay [5]; 15.2% in [6]. The growth in assay [7] was 17.5%; in assay [8], -10.2% (active); in assay [9] it was -51.9% (active); in assay [10] it was 20.7%; in assay [11], 59.9%; in assay [12], 18.5%. Besides, the growth is 4.85% (active) in assay [13]; -22.1% (active) in assay [14]; 3.41% (active) in [15]; -24.8% (active) in [16]; 109% in [17]; 5.92% (active) in assay [18]. The growth in assay [19] is 2.39% (active); in assay [20] it was 0.728% (active).
Turning to `Cc1cc(C)cc(Nc2nccc(-c3c(-c4ccc(F)cc4)ncn3C3CCNCC3)n2)c1`, the growth was 9.67% (active) in assay [1]; -0.976% (active) in [2]; 17% in [3]; 27.5% in [4]; 13.1% in assay [5]; 15.4% in assay [6]. Besides, the growth was -87.6% (active) in assay [7]; 21.6% in assay [8]; -81.3% (active) in assay [9]; -34.7% (active) in assay [10]; 21.4% in assay [11]; 27.4% in [12]. Further, the growth in [13] is 16.5%; in assay [14], -28.6% (active); in assay [15], 17.8%; in assay [16], 4.78% (active); in assay [17] it was 53.2%; in assay [19] it was -14.2% (active). Also, the growth in assay [20] was -31% (active).
On to `O=c1c2ccccc2n(CC(O)CN2CCCC2)c2c(Br)cccc12` (configuration not stated), for which the growth in assay [1] was 103%; in assay [2], 103%; in assay [3], 79%; in [4] it was 84.7%; in assay [5] it was 98.8%; in assay [6] it was 95.9%. Further, the growth was 96.8% in assay [7]; 119% in assay [8]; 96.6% in assay [9]; 96.9% in assay [10]; 112% in [11]; 99.1% in [12]. Also, the growth in [13] was 109%; in assay [14] it was 89.1%; in assay [15], 106%; in assay [16], 108%; in [17] it was 71.8%; in assay [18] it was 82.3%. The growth in assay [19] was 104%; in [20] it was 77%.
In the case of `NS(=O)(=O)c1ccc(N2Cc3cc(Cl)ccc3OC3=C2C(=O)N(CC2CCCCC2)C3=O)cc1`, the growth in assay [1] was -79.2% (active); in assay [2], -67.4% (active); in assay [3], -98.4% (active); in assay [4] it was -6.19% (active); in [5], -91.3% (active); in assay [6], -61.9% (active). The growth is -94.4% (active) in assay [7]; -76.1% (active) in [8]; -86.2% (active) in [9]; -93.1% (active) in assay [10]; -72.3% (active) in assay [11]; -65.1% (active) in assay [12]. For the same compound, the growth in assay [13] was -65.3% (active); in assay [14] it was -84% (active); in assay [15], -96.7% (active); in assay [16], -100% (active); in assay [17], -72.2% (active); in assay [19], -34.9% (active). In addition, the growth in assay [20] is -43.4% (active).
For `N#Cc1c(-c2ccc(F)cc2)nc(N=Nc2c(O)[nH]c3ccccc23)nc1N1CCOCC1`, the growth in assay [1] was 66.9%; in [2], 78.4%; in assay [3], 22.5%; in assay [4] it was 70.1%; in assay [5] it was 27.4%; in assay [6], 64.1%. Also, the growth in assay [7] was 64.7%; in assay [8] it was 48.8%; in assay [9], 74.9%; in [10], 72.3%; in assay [11], 105%; in [12], 77.6%. For the same compound, the growth was 30.4% in assay [13]; 60.4% in assay [14]; 65.4% in assay [15]; 65.5% in [16]; 80.8% in [17]; 77.4% in [18]. The growth is 95.3% in assay [19] and 88.2% in assay [20].
For `COc1ccc(-c2cc(-c3nnc(SCC(=O)Nc4ccc(/C(C)=N\O)cc4)n3-c3ccccc3)c3cc(OC)ccc3n2)cc1`, the growth in assay [1] is 70%; in [2], 79.8%; in [3], 80.3%; in assay [4] it was 77.9%; in [5], 78.1%; in assay [6], 61.1%. In addition, the growth was 83.8% in assay [7]; 49% in [8]; -36.4% (active) in assay [9]; 95.4% in assay [10]; 86.9% in assay [11]; 82.7% in [12]. Moreover, the growth was 86.8% in [13]; 54.7% in assay [14]; 87.8% in [15]; 72.6% in assay [16]; 78.1% in [17]; 37.2% in [18]. Moreover, the growth in [19] was 29.9%; in [20], 49.1%.
Regarding `O=C(O)COc1ccc2c(=O)c3sc4c(=O)c5ccccc5c(=O)c4c3c(=O)c2c1`, the growth is -75% (active) in assay [1]; -37.4% (active) in [2]; -42% (active) in assay [3]; 0.0814% (active) in [4]; 29.8% in assay [5]; 54% in [6]. Besides, the growth was -99.6% (active) in assay [7]; -91.4% (active) in assay [8]; -37.6% (active) in assay [9]; -16.2% (active) in assay [10]; 25.5% in assay [11]; 78.9% in assay [12]. Further, the growth was -11.6% (active) in assay [13]; 43.5% in [14]; 74.8% in [15]; 62.7% in [16]; -86.9% (active) in assay [17]; 56.8% in [18]. Further, the growth in assay [19] was 45.1%; in [20] it was 26.6%.
As to `COc1ccc(/C=C(/C(=O)N2CCCC2)c2cc(OC)c(OC)c(OC)c2)cc1`, the growth in assay [1] was 39.6%; in [2], 11.6%; in [3], 32%; in assay [4], 46.8%; in assay [5], 25.1%; in [6], 26.3%. For the same compound, the growth is 15% in [7]; 44.1% in assay [8]; 54.2% in assay [9]; 73.9% in [10]; 64.3% in [11]; 73.1% in assay [12]. Also, the growth in assay [13] was 48.1%; in [14] it was 44.5%; in assay [15], 71.3%; in assay [16], 54.5%; in assay [17] it was 13.4%; in assay [18], 14%. In addition, the growth in [19] is 32.6%; in assay [20] it was 19.7%.
For the compound `Nc1n[nH]c2cccc(C#Cc3cccc(NC(=O)c4cc(N5CCOCC5)cc(C(F)(F)F)c4)c3)c12`, the growth is 36.9% in [1]; 22.6% in assay [2]; 71.5% in assay [3]; 83.9% in assay [4]; 56.3% in [5]; 69% in assay [6]. Moreover, the growth is 55.7% in [7]; 14% in assay [8]; 18.6% in assay [9]; 24.5% in [10]; 0.377% (active) in [11]; 59.9% in assay [12]. In addition, the growth in assay [13] was 57.6%; in assay [14], 17.5%; in assay [15], 36.5%; in assay [16] it was 25.3%; in assay [17], -5.08% (active); in [18], 44.2%. In addition, the results for the growth in [19] and in [20] were 30.4% and 43.5%, respectively.
